# Screening data from PubChem BioAssay.
# TTR transcr act = TTR transcription activators in neuroblastoma reporter cells, primary screen, cell-based, luminescence, SH-SY5Y, TTR promoter Gaussia luciferase | 100% = recombinant luciferase protein wells | activation, % at 16.7 µM | hit rate 1.3% among 92,000 | AID 1117267, 2014;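 active = activation above the mean of all tested compounds plus 3 SD, cut at about 9.5% in these data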;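 note: cells exposed to compounds for one day before reading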
# TTR inh HuH7 = TTR promoter reporter inhibitors in hepatoma cells, counter-screen for TTR transcription activator project, cell-based, luminescence, HuH7 hepatoma; shares compounds with TTR transcr act; HuH7 TTR promoter-Gaussia luciferase reporter; inhibition, % at 16.7 µM; hit rate 4% among 1,100;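 active = average inhibition above the solvent-only control wells' mean plus 3 SD, cut at about 15% in these data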;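 note: inhibitors lower well luminescence so higher value means more inhibition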
# TTR act confirm = TTR transcription activators, retest, confirmation, cell-based, luminescence, SH-SY5Y, triplicate; shares compounds with TTR transcr act; SHSY5Y TTR promoter Gaussia luciferase; 100% = purified Lucia enzyme wells, no cells; activation, % at 16.7 µM; 1,100 tested, under 10 active; AID 1117280, 2014;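 active = mean activation above a set limit taken from the earlier primary screen, cut at about 11% in these data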
# A number is an active result; i = inactive. This excerpt belongs to a sample that is enriched for hits.
SMILES,TTR transcr act,others
O=C(CC1C(=O)NCCN1Cc1ccccc1C(F)(F)F)NC1CCCCCC1 (stereo not given),10,TTR inh HuH7=i;TTR act confirm=i
COC(=O)[C@@]1(C(C)C)N=C(c2cc(OC)c(OC)c(OC)c2)[C@]2(O1)C(=O)N(Cc1cn(Cc3ccccc3)nn1)c1ccc(F)cc12,i,
CN(C)CCNc1ccc(CO)c2oc3ccc(O)cc3c(=O)c12,16,TTR inh HuH7=i;TTR act confirm=13
Cc1ccc(NC(=O)CSCc2cc(=O)n3cc(C)sc3n2)c(C)c1,i,
CC1C(=O)N(Cc2cn(Cc3ccco3)nn2)CCS(=O)(=O)N1Cc1ccc(-c2ccc(Cl)c(Cl)c2)cc1 (stereo not given),i,
CCOc1ccc(NC(=O)C(NC(=O)C2CCC(C)CC2)C(C)C)cc1 (stereo not given),i,
COc1ccc(CNC(=O)C(C)Cc2ccccc2)cc1O (stereo not given),i,
O=C(CSc1nnc(NC(=O)c2ccco2)s1)Nc1ccc(F)cc1,i,
COc1ccc(CNC(=O)COC(=O)[C@H](Cc2ccccc2)NC(=O)c2cccs2)cc1,i,
Cc1cc(C)n(CC2CC(=O)N(c3ccc(Cl)cc3)C2=O)n1 (stereo not given),i,
COc1cccc(-c2nc3nc(C)cc(C)n3c2Nc2c(C)cccc2C)c1,i,
O=C(NC1CCCCN(Cc2ccc(Cl)cc2)C1=O)c1cccc([N+](=O)[O-])c1 (stereo not given),i,
CC1CCC(=O)N(CCSc2ccccc2)CC1 (stereo not given),i,
CCCCCNC(=O)c1cc(S(=O)(=O)N2CCCCC2)ccc1F,11.3,TTR inh HuH7=i;TTR act confirm=i
Cc1csc(SCC(=O)O)n1,i,
CCOC(=O)C1=C[C@@H](C(C)C)N(S(=O)(=O)c2ccc([N+](=O)[O-])cc2)[C@H]1c1ccccc1,i,
CN(C)CCNCc1ccccc1OC1CCCC1,21,TTR inh HuH7=i;TTR act confirm=i
COC(=O)c1cc(-c2ccc(F)cc2OCc2ccccc2)c(=O)n2c1CCC2,i,
COC(=O)NC1(C(F)(F)F)C(=O)NC(C)=C1C(=O)OC (stereo not given),18.7,TTR inh HuH7=i;TTR act confirm=i
COc1ccc(CNCc2cc(Cl)ccc2O)cc1,10.2,TTR inh HuH7=i;TTR act confirm=i
O=C(CCN1CCCCC1)NCNC(=O)CCN1CCCCC1,i,
Cc1ccc(CCNC(=O)c2cc(S(=O)(=O)N3CCCCC3)c[nH]2)cc1,i,
COc1ccc(CCn2c(C)nc3ccccc3c2=O)cc1OC,i,
CCCNC(=O)c1csc(Nc2cccc3ccccc23)n1,i,
N/C(Cc1cccs1)=N\OC(=O)COc1ccccc1Cl,11.1,TTR inh HuH7=i;TTR act confirm=i
SMILES,TTR transcr act,others
CC(C)NS(=O)(=O)c1ccc(CCC(=O)Nc2ccc3c(c2)OCO3)cc1,i,
O=C(CCN1C(=O)c2ccccc2C1=O)N1CCN(c2ccccn2)CC1,i,
COCCNC(=O)C1(C)CCCN(C(=O)c2cccc(Cl)c2)C1 (stereo not given),i,
O=C(NCc1nc2ccccc2[nH]1)C1=C[C@H](C2CC2)C[C@H](OCCCCO)O1,10.1,TTR inh HuH7=i;TTR act confirm=i
CCOC(=O)c1[nH]c2ccc(OC)cc2c1NC(=O)CCN1CCSCC1,i,
CCOC(=O)CCCCCC(=O)Nc1ccc2c(c1)C(=O)N([C@@H](C)CO)C[C@@H](C)[C@H](CN(C)C(=O)c1ccncc1)OCCCC[C@H](C)O2,i,
O=C(COC(=O)CNC(=O)c1ccco1)Nc1ccc(Cl)cn1,i,
CCc1ccc(CCNC(=O)OC2CC3CC2[C@H]2CCCCN2[C@H]3C)cc1 (stereo not given in full),i,
c1ccc(NC2=NCCN2CC2CCC2)cc1,i,
CC(=O)c1csc(Nc2ccccc2Cl)n1,12,TTR inh HuH7=i;TTR act confirm=i
Cc1ccc(C(=O)n2ccc3ccc(-c4ccc5ccn(Cc6ccc(C#N)cc6)c5c4)cc32)cc1,i,
COc1ccccc1C(=O)n1ccc2ccc(-c3ccc4ccn(Cc5ccccc5)c4c3)cc21,i,
CC1(C(=O)Nc2cccc3c2CCCC3)CCN1C(=O)CCC1CCCC1 (stereo not given),i,
COC(=O)C[C@@H]1C=C[C@@H](NS(=O)(=O)c2ccc(OC)cc2)[C@@H](CO)O1,i,
O=C(/C=C/[C@H]1O[C@@H](n2cnc3c(NC(=O)c4ccccc4)ncnc32)[C@H](O)[C@@H]1O)NCc1cccc2ccccc12,i,
C1CCCN(CCCCN2CCCCCC2)CC1,10.3,TTR inh HuH7=i;TTR act confirm=i
COCCN=C1S/C(=C\c2cc(C)n(-c3ccc(F)cc3F)c2C)C(=O)N1C,i,
CC(C)(C)[C@H](NC(=O)c1cc(Cl)cc(Cl)c1)C(=O)N1CCC[C@H]1C(=O)N[C@H](C#N)CC(=O)O,i,
Cc1cc(C(=O)NCCCn2ccnc2)cs1,i,
O=C(CNC(=O)c1ccco1)OCc1ccccc1Cl,10.7,TTR inh HuH7=i;TTR act confirm=i
CCCCN(C(=O)c1cccc(S(=O)(=O)N2CCN(Cc3ccccc3)CC2)c1)c1ccccc1,26.7,TTR inh HuH7=i;TTR act confirm=i
CCCC(=O)N1CCC1(C)C(=O)NCc1ccccc1SC (stereo not given),i,
CCOC(=O)C1=C[C@@H](C(C)(C)C)N(S(=O)(=O)c2ccc([N+](=O)[O-])cc2)[C@H]1c1ccccc1,i,
C[C@H]1C2CC(OC(=O)Nc3cccc(Cl)c3)C(C2)[C@H]2CCCCN21 (stereo not given in full),i,
O=C(CN1CCCC(O)C1)N1c2ccccc2Sc2ccc(C(F)(F)F)cc21 (stereo not given),i,
SMILES,TTR transcr act,others
CCc1cc(=O)oc2cc(OC(C)C(=O)NCC3CCC(C(=O)O)CC3)c(Cl)cc12 (stereo not given),i,
C/C(=N\NC(=O)c1cccs1)c1cccnc1,9.9,TTR inh HuH7=i;TTR act confirm=i
CCOC(=O)Cn1nc(-c2ccccc2)ccc1=O,i,
COC(=O)[C@]12CCCCC=C1N(Cc1ccc(OC)cc1)C(=O)[C@@H]2CC(=O)N1CCCC1,i,
COC(=O)[C@]12C[C@H](CC(=O)N3CCC(c4ccccc4)CC3)C(=O)N(Cc3ccc(Cl)cc3Cl)C1=C[C@H](C(C)C)O[C@@H]2C1CC1,i,
CCOC(=O)[C@]12CCCC=C1N(CCCOC)C(=O)[C@@H]2CC(=O)NCc1cccs1,i,
Cc1cc(N2CCN(C(=O)c3ccco3)CC2)n2ncc(-c3ccccc3)c2n1,i,
COc1ccc(NC(=O)CC2SC(N3CCCC3)=NC2=O)cc1Cl (stereo not given),i,
CCc1nnc(SCC(=O)Nc2ccc(N3CCOCC3)cc2)n1C,i,
CC(=O)c1csc(-c2ccccc2)n1,i,
CN(C)[C@H]1CCN(c2cccc3c2S(=O)(=O)N(C2CC2)CCCO3)C1,i,
CCN1CCN(c2nc(-c3ccccn3)nc3ccccc23)CC1,10.6,TTR inh HuH7=i;TTR act confirm=i
O=C(c1ccco1)N1CCN(c2ccc(Cl)c(Cl)c2)CC1,i,
COC(=O)[C@@]12CCCCC3=C1N(CCC3)C(=O)[C@H]2CC(=O)NCc1cccc(C(F)(F)F)c1,i,
COc1ccc(/C=N/N2CCN(C)CC2)c(OC)c1OC,i,
O=C(NCc1ccccn1)c1ccc(Cl)cc1Cl,i,
